SRC1 TRFRET art = counter-screen for PPARgamma SRC-1 recruitment agonists: TR-FRET artefact | 0.34% of 99,000 active | TR-FRET ratio at 8 µM | TR-FRET detection artefact counter-screen, emission ratio; hits give high values | AID 1051; in the data active = TR-FRET ratio above about 2300
PPARg SRC3 recr = promotes SRC-3 coactivator recruitment by human PPARgamma; biochemical PPARgamma/SRC-3 coactivator recruitment assay; activation, % at 8 µM; 0.26% of 200,000 active; AID 731; in the data active = activation above about 23%
Target sequence (P37231 whole entry, looked up): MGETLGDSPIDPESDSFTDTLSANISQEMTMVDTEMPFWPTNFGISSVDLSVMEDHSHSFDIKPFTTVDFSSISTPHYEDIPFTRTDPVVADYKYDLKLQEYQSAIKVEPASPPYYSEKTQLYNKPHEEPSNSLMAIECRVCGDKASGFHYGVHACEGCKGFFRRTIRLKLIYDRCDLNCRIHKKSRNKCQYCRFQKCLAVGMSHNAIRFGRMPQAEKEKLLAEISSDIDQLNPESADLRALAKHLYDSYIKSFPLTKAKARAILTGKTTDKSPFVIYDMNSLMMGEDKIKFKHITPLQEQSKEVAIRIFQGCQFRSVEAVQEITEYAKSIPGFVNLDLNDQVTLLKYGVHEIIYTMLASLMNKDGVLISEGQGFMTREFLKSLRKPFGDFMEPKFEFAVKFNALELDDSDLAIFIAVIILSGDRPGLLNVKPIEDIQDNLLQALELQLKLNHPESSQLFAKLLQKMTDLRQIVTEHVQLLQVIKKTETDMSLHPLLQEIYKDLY
SRC3 TRFRET art = TR-FRET artefact, counter-screen to PPARgamma/SRC-3 agonist assay; PPARgamma/SRC-3 format; hits give high values; TR-FRET ratio at 8 µM; 0.39% of 99,000 active; AID 1048
TR-FRET SRC-2 ct = flags TR-FRET format artefacts in PPARgamma SRC-2 recruitment agonist screen | TR-FRET ratio at 8 µM | AID 1049 | 0.4% of 200,000 active | TR-FRET artefact counter-screen; hits give high values
PPARg SRC1 recr = promotes SRC-1 coactivator recruitment by human PPARgamma; PPARgamma-SRC-1 coactivator recruitment biochemical assay; AID 631; P37231; activation, % at 8 µM; 0.41% of 200,000 active; in the data active = activation above about 19%
PPARg SRC2 recr = agonists of SRC-2 recruitment by human PPARgamma | AID 1032 | activation, % at 8 µM | P37231 | 0.34% of 200,000 active | PPARgamma LBD-SRC-2 recruitment, biochemical; in the data active = activation above about 22%
Numbers stand for hits; - = inactive; . = no result shown. Most compounds without a hit are left out; they make up all but 0.9% or so of the library. Cut-off read from the data, not from the text of the source, unless noted: active = TR-FRET ratio above about 2000; inactive = the rest.

SMILES	SRC1 TRFRET art	PPARg SRC3 recr	SRC3 TRFRET art	TR-FRET SRC-2 ct	PPARg SRC1 recr	PPARg SRC2 recr
Cn1nnnc1SCC(=O)Nc1cc(S(=O)(=O)N2CCCC2)ccc1Cl	-	-	-	-	-	-
CC(C)OC(=O)CSc1nc2cc3c(cc2cc1C#N)OCO3	.	-	.	-	54.2	-
COc1cccc(-c2csc(N3CCN(C(=S)Nc4ccccc4OC)CC3)n2)c1	.	-	.	2307	-	-
N#Cc1ccccc1Sc1ccccc1C(=O)OCc1nnc(-c2ccccc2)o1	.	-	.	2002	-	-
COc1ccccc1CNC(=O)CSc1nc(N)c(C#N)c(-c2cccs2)c1C#N	.	30	.	-	-	-
N/C(=N\OC(=O)COc1ccc2ccccc2c1Br)c1cccnc1	2331	-	-	-	-	-
Cc1ccc(-c2csc3ncnc(-n4nnc5ccccc54)c23)cc1	-	-	2064	-	-	-
CS(=O)(=O)NCC(c1ccco1)N1CCN(c2ccc(F)cc2)CC1 (configuration not stated)	-	-	-	-	-	-
O=C(COc1ccc(/C=N/NC(=O)c2cc3ccccc3o2)cc1Br)Nc1ccccc1	.	-	.	3281	-	63
O=C(C1=C[C@@H](c2ccc(C(F)(F)F)cc2)C[C@@H](OCCCCO)O1)N1CCN(Cc2ccc3c(c2)OCO3)CC1	-	32	-	-	-	-
Cc1ccc(NC(=O)CSc2nnc(-c3ccccc3Br)o2)cc1C	.	-	.	-	-	-
CCOC(=O)C1CCN(C(=O)CSc2ccccc2Cl)CC1	-	-	-	-	21	-
COc1ccccc1C1CC(=O)NC(C)=C1C(=O)OC(C)C (configuration not stated)	-	-	-	-	-	-
O=C(COC(=O)c1ccc(-c2nnc(-c3ccccc3)o2)cc1)c1ccccc1	-	-	-	2098	-	-
O=C1c2ccccc2C(=O)C1c1ccc(O)cc1	-	-	-	-	21	-
O=C(CSc1nnc(C2CC2)n1-c1ccccc1)NCCc1ccc(F)cc1	.	-	.	2046	-	23
COc1ccc(-c2c(C#N)c(C)nc3c2C(=O)c2ccccc2-3)cc1	.	-	.	-	23.9	-
Cc1occc1C(=O)N/N=C/C=C\c1ccccc1[N+](=O)[O-]	-	-	-	-	-	-
O=C1OCCN1C(=O)[C@H]1[C@H](c2ccc(Cl)cc2)C(c2cccc(Cl)c2)=NN1c1ccccc1	3296	-	2817	2617	-	-
O=C(c1cc(-c2ccccn2)nc2c(Cl)cccc12)N1CCN(S(=O)(=O)c2ccccc2)CC1	-	-	3978	2813	-	-
Cc1ccc2c(c1)C(O)(CC(=O)/C=C/C=C/c1ccccc1)C(=O)N2 (configuration not stated)	-	-	-	-	-	-
Cc1ccccc1-n1c(-c2ccco2)n[nH]c1=S	-	-	-	-	-	27
Nc1ccccc1C#CCCCCO	-	-	2204	-	-	-
CC(C)CC(C(=O)NCc1ccccn1)N1C(=O)c2ccccc2C1=O (configuration not stated)	.	-	.	-	-	-
O=C1c2ccccc2C(=O)N1Cc1ccc2c(c1)OCO2	.	-	.	-	-	-
SMILES	SRC1 TRFRET art	PPARg SRC3 recr	SRC3 TRFRET art	TR-FRET SRC-2 ct	PPARg SRC1 recr	PPARg SRC2 recr
O=C(CSc1ncnc2c1nnn2-c1ccc(F)cc1)NCc1ccco1	.	-	.	-	-	23
Cc1nc(SCC(=O)NC(C)c2ccccc2)c2oc3ccccc3c2n1 (configuration not stated)	.	-	.	-	-	-
Cc1sc(NC(=O)CSC2=NCCS2)nc1-c1ccccc1	.	-	.	-	-	-
N#Cc1cnc(NOCc2ccc(Cl)cc2)nc1	-	-	-	-	-	-
Cc1cc(C(=O)N/N=C/c2ccc(O)c([N+](=O)[O-])c2)n[nH]1	-	-	-	-	-	-
CCOc1ccc(C(=O)N2CCC(C(=O)c3ccc4c(c3)OCCO4)CC2)cc1	.	-	.	-	-	-
O=C(CN1C(=O)c2ccccc2C1=O)Nc1ccc(-c2nc3ccccc3o2)cc1	.	-	.	-	-	-
CC1(c2cccs2)CC(c2cccs2)=C(C#N)C(=O)N1 (configuration not stated)	.	-	.	-	-	-
COc1ccccc1NC(=O)C1=C(C)NC(SCC(=O)c2ccccc2)=C(C#N)C1c1ccco1 (configuration not stated)	.	-	.	2496	-	-
N/C(=N\OC(=O)COc1ccc2ccccc2c1Br)c1ccccn1	2360	-	-	1993	-	-
O=C(CSc1nc2ccccc2o1)Nc1nc2ccccc2s1	.	-	.	-	-	-
CCC1(c2ccc(F)cc2)NC(=O)N(CC(=O)Nc2ccc(-c3nc4ccc(C)cc4s3)cc2)C1=O (configuration not stated)	-	-	2350	-	-	-
CC(C)OCCCNC(=O)C1CCN(S(=O)(=O)N2CCCC2)CC1	-	-	-	-	-	-
Cc1ccc2nc(-c3ccc(NC(=O)CCS(=O)(=O)c4ccccc4)cc3)sc2c1	-	-	2301	-	-	-
C=CCC1Cc2c(Br)cccc2C(CC=C)N1 (configuration not stated)	-	-	-	2035	-	-
N#C/C(=C\c1ccc(N2CCOCC2)c([N+](=O)[O-])c1)c1nc2ccccc2[nH]1	-	-	-	-	-	-
Cc1onc(-c2ccccc2Cl)c1C(=O)Nc1ccc(F)c(F)c1	.	-	.	-	-	-
O=C(O)c1ccc2c3c(cccc13)C(=O)N(c1ccccc1)C2=O	-	-	-	-	-	-
CCOCCCNCc1ccc(OC)c(OC)c1	.	-	.	2500	-	34
COc1cc2cccc(OC)c(=O)c2c(O)c1OC	-	-	-	-	-	-
Cc1ccc(C)c(N2CCN(C(=O)CCCn3c(=S)[nH]c4cc5c(cc4c3=O)OCO5)CC2)c1	.	-	.	2000	-	-
CN1/C(=C\C(=O)CSc2nnc(NCc3ccccc3)s2)C(C)(C)c2ccccc21	-	-	2062	-	-	-
CC(C)CC(NC(=O)c1ccccc1)C(=O)OCC(=O)Nc1ccc(S(N)(=O)=O)cc1 (configuration not stated)	-	-	-	-	-	-
CCn1c(SCC(=O)O)nnc1C1CCCCC1	.	29	.	-	-	-
Cc1ccc(-c2csc(NC(=O)c3cc([N+](=O)[O-])ccc3N3CCOCC3)n2)cc1	-	23	2579	-	-	-
SMILES	SRC1 TRFRET art	PPARg SRC3 recr	SRC3 TRFRET art	TR-FRET SRC-2 ct	PPARg SRC1 recr	PPARg SRC2 recr
Clc1ccc(-c2ccc(C=Nc3ccc(N4CCOCC4)cc3)o2)cc1	-	-	-	-	-	-
CC1(C)CC(Cc2nc(=S)[nH][nH]2)C(=O)O1 (configuration not stated)	-	-	-	-	-	-
CC1=CCC(C(=O)O)(C(=O)N/N=C/c2cccs2)C(c2ccc([N+](=O)[O-])cc2)C1 (configuration not stated)	.	-	.	-	-	-
CN(C)c1ccc(-c2nn3c(C4CCCCC4)nnc3s2)cc1	.	-	.	-	-	-
O=C(Nc1nc(-c2ccc(S(=O)(=O)N3CCCCCC3)cc2)cs1)c1cccs1	.	-	.	2280	21.8	-
O=C(COc1cccc(Cl)c1)Nc1nc(-c2ccc(S(=O)(=O)N3CCOCC3)cc2)cs1	.	-	.	2278	-	-
COC(=O)Cn1c(=NC(=O)c2nc3ccccc3s2)sc2cc(S(C)(=O)=O)ccc21	-	-	-	-	-	-

Source: PubChem BioAssay
